Among the data in PubChem BioAssay (Tox21) are Potency, outcome and max activation values, retold here.

Assay [1] addresses Progesterone receptor (Homo sapiens) (UniProt P06401). Nature of the assay: qHTS assay to identify small molecule antagonists of the progesterone receptor (PR) signaling pathway (AID 1346795; active = well fitted inhibition curve with a large enough effect in the signal ratio in the repeat runs, not every such curve was filed as active; the % refers to the signal ratio). In a few lines: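 PR-UAS-bla HEK293T cells with beta-lactamase reporter under UAS control, in 2% charcoal-stripped FBS, treated with compounds plus 1 nM promegestone (R5020, final) for 16 hr at 37C. Read-out: FRET beta-lactamase substrate fluorescence after 2 hr at room temperature.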

The nature of assay [2]: qHTS assay to identify small molecule antagonists of the progesterone receptor (PR) signaling pathway - cell viability counter screen (AID 1346798). Also: series mostly up to about 92 µM; nearly all actives have a fitted effect of over 50% in size. In a few lines:
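PR-UAS-bla HEK293T cells, 3,000/well in 2% charcoal-stripped FBS medium, dosed with compounds plus R5020 agonist and incubated 16 h at 37C. Viability then measured in the same wells by CellTiter-Glo luminescence after 30 min at RT.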
In general terms: In qHTS, concentration-response curves come from the screen itself.

Assay [3] in a line: qHTS assay to identify small molecule antagonists of the TGF-beta/Smad signaling pathway - cell viability counter screen (AID 1346824). Also: nearly all actives have a fitted effect of over 50% in size. Put shortly: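 SBE-bla HEK 293T cells, incubated overnight, then compound plus 0.25 ng/mL TGF-beta1 (stock added) for 5 hr at 37 C. Viability was read in the same wells by CellTiter-Glo luminescence after 30 min at room temperature.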
Assay [4] in a line: qHTS assay to identify small molecule agonists of the TGF-beta/Smad signaling pathway - cell viability counter screen (AID 1346829). Also: top concentration of the series differs between compounds; nearly all actives have a fitted effect of over 45% in size. In a few lines:
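Tox21 qHTS format: SBE-bla HEK 293T cells treated with DMSO-dissolved compounds for 5 hr; CellTiter-Glo luminescence after 30 min at room temperature.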

Assay [5] in a line: qHTS assay to identify small molecule agonists of the TGF-beta/Smad signaling pathway (AID 1346859; active = well fitted activation curve with a large enough effect in the signal ratio in the repeat runs, not every such curve was filed as active; the % refers to the signal ratio; also: series mostly up to about 77 µM). In a few lines: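 SBE-bla HEK293T cells plated overnight, then compound exposure for 5 h at 37 C. Beta-lactamase reporter read with LiveBLAzer B/G FRET substrate after 2 h at room temperature, fluorescence at 405 nm excitation, 460/530 nm emission.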
Assay [6] has as its target Thyrotropin-releasing hormone receptor (Homo sapiens) (UniProt P34981). In words: qHTS assay to identify small molecule antagonists of the thyrotropin-releasing hormone receptor (TRHR) signaling pathway (AID 1346877; active = well fitted inhibition curve with a large enough effect in the repeat runs, not every such curve was filed as active; also: series mostly up to about 51 µM). In a few lines: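 HEK293/TRHR cells, 18 h, 37 °C; Ca2+ dye 2 h; cpd 5 min RT; TRH 1 nM final; fluorescence read 3 min, 1 s intervals; 15 concs, triplicate.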

For assay [7] the target is unchanged. In words: qHTS assay to identify small molecule agonists of the thyrotropin-releasing hormone receptor (TRHR) signaling pathway (AID 1346891; calls by dose curve; also: series mostly up to about 58 µM). In a few lines: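 HEK293 cells expressing TRHR plated 18 h at 37 C/5% CO2, calcium dye-loaded 2 h at 37 C, then compound added (agonist mode); kinetic calcium fluorescence read 3 min at 1 s intervals; 15 concentrations in triplicate.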

Assay [8] is described as follows: Human pregnane X receptor (PXR) small molecule agonists, qHTS cell viability counter screen (AID 1346977). Also: nearly all actives have a fitted effect of over 50% in size. Put shortly:
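PXR-Luc HepG2 cells (2,000/well, 5% charcoal-stripped FBS) preincubated 5 hr, then exposed to compounds 24 hr at 37 C. Viability read in the same wells by CellTiter-Fluor fluorescence, reagent added at 23 hr, 1 hr incubation.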

Assay [9] in a line: Caspase-3/7 induction in CHO-K1 cells by small molecules, qHTS cell viability counter screen (AID 1346979). Also: nearly all actives have a fitted effect of over 35% in size. Also: potency is read from the fitted curve at half-maximal effect. In a few lines: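 Wild-type CHO-K1 cells (1,500/well) treated with compound after 5 h plating; after 16 h at 37C, viability read as CellTiter-Fluor fluorescence following 1 h reagent incubation, in the same wells as the caspase read.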
Assay [10] can be described thus: Caspase-3/7 induction in CHO-K1 cells by small molecules, qHTS assay (AID 1346980). Also: nearly all actives have a fitted effect of over 15% in size. In a few lines: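 Wild-type CHO-K1 cells exposed to compounds for 17hr at 37 C, 5% CO2. Caspase-3/7 activity then measured by Caspase-Glo 3/7 luminescence after 30min at room temperature.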
Assay [11] concerns the target Nuclear receptor subfamily 1 group I member 2 (Homo sapiens) (UniProt O75469). Nature of the assay: Human pregnane X receptor (PXR) small molecule agonists, qHTS assay (AID 1346982). Also: nearly all actives have a fitted effect of over 35% in size. Also: potency is read from the fitted curve at half-maximal effect. In a few lines:
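HepG2 PXR-Luc reporter line, 5% charcoal-stripped FBS; 5 hr pre-incubation, compound (DMSO) 24 hr at 37 C/5% CO2; ONE-Glo 30 min RT; luminescence read-out.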

Assay [12] has as its target Cytochrome P450 2D6 (Homo sapiens) (UniProt P10635). In words: Cytochrome P450 Family 2 Subfamily D Member 6 (CYP2D6) small molecule antagonists: luciferase reporter qHTS assay (AID 1671196). Also: nearly all actives have a fitted effect of over 50% in size. Also: potency is read from the fitted curve at half-maximal effect. In a few lines: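 Luminogenic proluciferin substrate, CYP2D6 enzyme; 10 min RT preincubation with compound, NADPH regeneration system added, 1 h RT. Stop/detection reagent, 20 min RT, luminescence read (RLU). Signal proportional to CYP activity.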
(Reporter assays use an easily measured gene product as a stand-in for the process of interest.)

In assay [13] the target is Progesterone receptor (Homo sapiens) (UniProt P06401). Nature of the assay: qHTS assay to identify small molecule agonists of the progesterone receptor (PR) signaling pathway (AID 1346784; calls by dose curve; also: nearly all actives have a fitted effect of over 30% in size). Put shortly: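 PR-UAS-bla HEK 293T cells (beta-lactamase reporter under UAS) in 2% charcoal-stripped FBS, dosed with 23 nL compound after 6 hr, incubated 16hr at 37C. LiveBLAzer B/G FRET substrate added, fluorescence read after 2 hours.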
Sequence of Progesterone receptor (Homo sapiens) (P06401 whole entry, looked up): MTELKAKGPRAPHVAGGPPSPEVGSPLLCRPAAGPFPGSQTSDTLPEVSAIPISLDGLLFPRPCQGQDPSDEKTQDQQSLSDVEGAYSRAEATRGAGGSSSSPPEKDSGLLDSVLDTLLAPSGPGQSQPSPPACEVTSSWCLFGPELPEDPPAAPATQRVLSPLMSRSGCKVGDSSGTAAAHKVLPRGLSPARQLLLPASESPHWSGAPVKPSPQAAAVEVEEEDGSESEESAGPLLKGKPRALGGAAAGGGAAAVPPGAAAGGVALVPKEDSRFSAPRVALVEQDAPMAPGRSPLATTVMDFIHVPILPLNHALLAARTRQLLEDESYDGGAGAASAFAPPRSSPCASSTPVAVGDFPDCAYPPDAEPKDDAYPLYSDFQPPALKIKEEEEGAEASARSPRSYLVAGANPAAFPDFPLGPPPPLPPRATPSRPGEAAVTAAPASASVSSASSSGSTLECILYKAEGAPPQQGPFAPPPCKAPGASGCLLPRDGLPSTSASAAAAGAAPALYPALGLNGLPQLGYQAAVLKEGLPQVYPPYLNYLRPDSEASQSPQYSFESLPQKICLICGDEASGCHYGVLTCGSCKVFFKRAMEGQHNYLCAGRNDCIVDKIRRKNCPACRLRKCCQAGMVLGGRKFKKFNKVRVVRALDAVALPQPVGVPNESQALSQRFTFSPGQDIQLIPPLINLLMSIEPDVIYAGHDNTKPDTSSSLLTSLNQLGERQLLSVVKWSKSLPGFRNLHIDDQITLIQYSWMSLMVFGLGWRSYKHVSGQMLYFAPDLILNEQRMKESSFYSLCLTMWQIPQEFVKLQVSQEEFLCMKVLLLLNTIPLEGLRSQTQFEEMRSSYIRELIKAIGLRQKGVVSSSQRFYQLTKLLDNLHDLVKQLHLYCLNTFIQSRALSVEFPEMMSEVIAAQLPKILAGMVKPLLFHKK

Assay [14] can be described thus: Caspase-3/7 induction in HepG2 cells by small molecules, qHTS assay (AID 1346978). Also: nearly all actives have a fitted effect of over 15% in size. Put shortly:
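Wild-type HepG2 cells, 2,000/well, settled 5 hr at 37 C and 5% CO2, then compound-treated for 17 hr; caspase-3/7 activity read by luminescent Caspase-Glo 3/7 after 30 min at room temperature.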

A short description of assay [15]: Caspase-3/7 induction in HepG2 cells by small molecules, qHTS cell viability counter screen (AID 1346981). Also: series mostly up to about 92 µM; nearly all actives have a fitted effect of over 30% in size. In a few lines: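 Fluorescence read-out of live-cell protease activity (CellTiter-Fluor) after 1 hr with reagent. This was measured in the same wells as the caspase-3/7 luminescence, on HepG2 cells exposed to DMSO-dissolved compounds for 16 hr at 37 C.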
The nature of assay [16]: qHTS assay to identify small molecule agonists of the progesterone receptor (PR) signaling pathway - cell viability counter screen (AID 1346799; calls by dose curve; also: nearly all actives have a fitted effect of over 45% in size; also: potency is read from the fitted curve at half-maximal effect). In a few lines: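 Counter screen in the PR-UAS-bla HEK293T wells (2% charcoal-stripped FBS, 16 h compound exposure at 37 C) after the bla read. CellTiter-Glo added, 30 min at room temperature, luminescence read as cell viability.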

Assay [17] deals with Nuclear receptor subfamily 1 group I member 2 (Rattus norvegicus) (UniProt Q9R1A7). In words: Rat pregnane X receptor (rPXR) activation by small molecules, qHTS assay (AID 1346983). Also: nearly all actives have a fitted effect of over 20% in size. The following applies: rPXR luciferase reporter cells, One-Glo luminescence, 24 h; max activation: stronger effect = higher value. In a few lines: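 Cell-based rPXR activation assay: rPXR cells, 2,000 per well, rested 5hr at 37 C, then exposed to compounds in DMSO for 24 hr at 37 C. Luciferase activity read by One-Glo luminescence after 30 min at room temperature.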
Sequence of Nuclear receptor subfamily 1 group I member 2 (Rattus norvegicus) (Q9R1A7 whole entry, looked up): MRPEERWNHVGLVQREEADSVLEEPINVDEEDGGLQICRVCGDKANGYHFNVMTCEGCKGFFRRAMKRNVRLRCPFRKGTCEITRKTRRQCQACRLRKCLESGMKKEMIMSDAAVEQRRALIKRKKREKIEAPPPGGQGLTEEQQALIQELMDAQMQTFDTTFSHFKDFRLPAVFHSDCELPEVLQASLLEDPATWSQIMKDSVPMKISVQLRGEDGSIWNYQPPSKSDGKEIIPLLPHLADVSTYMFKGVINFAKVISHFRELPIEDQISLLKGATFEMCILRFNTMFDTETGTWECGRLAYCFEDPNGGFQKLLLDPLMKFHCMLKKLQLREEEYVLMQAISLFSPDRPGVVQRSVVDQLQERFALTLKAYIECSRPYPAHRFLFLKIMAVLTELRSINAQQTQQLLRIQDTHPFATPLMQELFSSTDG

Assay [18] addresses Nuclear receptor subfamily 1 group I member 2 (Homo sapiens) (UniProt O75469). Nature of the assay: CYP3A4 induction through human pregnane X receptor (PXR) by small molecules, qHTS assay (AID 1346984). Also: nearly all actives have a fitted effect of over 40% in size. Also: potency is read from the fitted curve at half-maximal effect. Put shortly:
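HepG2-derived DPX-2 line carrying PXR plus a CYP3A4-promoter luciferase reporter; cells plated 5 hr, compound-exposed 24 hr at 37C. CYP3A4 activity probed with 3uM (final) Luciferin-IPA for 3hr, then luciferase read after One-Glo.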

Assay [19] shares this target. Nature of the assay: Human pregnane X receptor (PXR) activation by small molecules, qHTS assay (AID 1346985). Also: nearly all actives have a fitted effect of over 40% in size. Put shortly: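 DPX-2 cells (HepG2 co-transfected with a PXR response element and a CYP3A4-promoter luciferase construct) were seeded at 2,000 per well, rested 5 hr at 37C, then exposed to DMSO-dissolved compounds for 24 hr. Activation was read as luciferase luminescence.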

Values joined by “and” are separate entries in the source; they are usually repeats but may differ in a detail not shown here. Equal entries are not always repeated. A number with no mark means an inactive call. Inconclusive results are not listed. Active and inactive are the calls of the source. Unless noted, calls follow the shape of the dose curve; as a rule, active = well fitted curve in the direction sought with a large enough effect in the repeat runs; inconclusive = weak or mixed curves; inactive = no such curve, though single readings can be large; an effect the other way counts as inactive or inconclusive.
% is scaled to controls: 0 for no effect and ±100 for the full control effect.

Sequence of Thyrotropin-releasing hormone receptor (Homo sapiens) (P34981 whole entry, looked up): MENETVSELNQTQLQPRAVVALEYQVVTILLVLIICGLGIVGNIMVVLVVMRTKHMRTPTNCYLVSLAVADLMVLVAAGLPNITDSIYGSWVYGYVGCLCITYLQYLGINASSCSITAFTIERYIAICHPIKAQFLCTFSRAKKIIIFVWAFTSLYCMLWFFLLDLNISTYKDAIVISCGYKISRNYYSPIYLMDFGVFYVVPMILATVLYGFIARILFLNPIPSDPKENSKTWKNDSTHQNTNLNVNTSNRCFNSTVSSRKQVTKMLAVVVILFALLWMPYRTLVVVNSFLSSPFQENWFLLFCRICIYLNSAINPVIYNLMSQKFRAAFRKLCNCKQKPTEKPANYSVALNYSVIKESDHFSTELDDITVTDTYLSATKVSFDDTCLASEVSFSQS
Sequence of Nuclear receptor subfamily 1 group I member 2 (Homo sapiens) (O75469 whole entry, looked up): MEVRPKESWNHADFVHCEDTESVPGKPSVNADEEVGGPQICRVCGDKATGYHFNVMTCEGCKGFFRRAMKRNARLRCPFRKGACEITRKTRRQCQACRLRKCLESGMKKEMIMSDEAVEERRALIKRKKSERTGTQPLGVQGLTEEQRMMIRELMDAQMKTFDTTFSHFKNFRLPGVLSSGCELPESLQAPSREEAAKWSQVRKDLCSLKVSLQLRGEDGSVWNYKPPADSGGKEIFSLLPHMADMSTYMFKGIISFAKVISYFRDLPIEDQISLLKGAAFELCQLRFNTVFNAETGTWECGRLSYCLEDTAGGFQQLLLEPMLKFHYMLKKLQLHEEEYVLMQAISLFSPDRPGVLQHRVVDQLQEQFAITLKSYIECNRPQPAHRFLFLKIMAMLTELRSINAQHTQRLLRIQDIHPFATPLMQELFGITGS
Sequence of Cytochrome P450 2D6 (Homo sapiens) (P10635 whole entry, looked up): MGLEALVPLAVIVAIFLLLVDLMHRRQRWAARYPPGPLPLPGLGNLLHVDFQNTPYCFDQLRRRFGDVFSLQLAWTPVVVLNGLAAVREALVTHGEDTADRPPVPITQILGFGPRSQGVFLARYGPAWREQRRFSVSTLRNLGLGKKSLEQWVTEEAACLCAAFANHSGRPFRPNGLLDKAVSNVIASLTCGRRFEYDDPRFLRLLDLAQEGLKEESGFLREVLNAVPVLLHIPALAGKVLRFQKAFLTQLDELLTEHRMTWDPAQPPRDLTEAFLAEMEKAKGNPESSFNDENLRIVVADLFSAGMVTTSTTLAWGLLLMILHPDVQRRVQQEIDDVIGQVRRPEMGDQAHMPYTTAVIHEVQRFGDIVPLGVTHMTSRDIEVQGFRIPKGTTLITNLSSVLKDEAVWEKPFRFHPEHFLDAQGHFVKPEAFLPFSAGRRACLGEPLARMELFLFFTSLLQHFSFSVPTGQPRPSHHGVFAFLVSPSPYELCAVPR

`Cc1ncsc1CCO`: the Potency entry in assay [1], in assay [2], in [3], in [4], in [7] and in [8] was “inactive” throughout. The Potency entry in assay [9], in assay [10], in assay [11] and in [12] was “inactive” in each case. Besides, the compound was classed as inactive in assay [5] and in assay [6].
Regarding `C=CC[N+]1([C@H]2C[C@H]3[C@@H]4CC[C@H]5C[C@H](OC(C)=O)[C@@H](N6CCCCC6)C[C@]5(C)[C@H]4CC[C@]3(C)[C@H]2OC(=O)CC)CCCCC1`, the compound was called inactive in assay [13], in [5], in assay [6] and in assay [14]. Further, the Potency result in [2], in assay [3], in [4], in assay [7], in [8] and in [9] was “inactive” in each case. The Potency entry in assay [10], in [15] and in assay [11] was “inactive” in each case. In addition, in assay [12], the Potency was 11 µM (active).
For the compound `CC(=O)[C@@]1(O)CC[C@H]2[C@@H]3C[C@H](C)C4=CC(=O)CC[C@]4(C)[C@H]3CC[C@@]21C`, the Potency entry in assay [2], in [3], in assay [4], in assay [8], in assay [9] and in assay [10] was “inactive” each time. For the same compound, the Potency entry in assay [15] is “inactive”. Also, the compound was classed as inactive in [5] and in assay [14]. The Potency in assay [12] is 34.7 µM (active).
Consider `CCCCC(CC)COCCCN` (centres undefined), for which the result in [13], in assay [5], in assay [6] and in assay [14] was inactive. The Potency entry in assay [2], in assay [3], in assay [4], in assay [7], in assay [8] and in [9] was “inactive” throughout. Besides, in [10], the Potency entry is “inactive”. Further, the Potency in [11] is 60.4 µM (active); in assay [12], 12.5 µM (active).
As to `O=C(Nc1ccccc1)OCC(CN1CCCCC1)OC(=O)Nc1ccccc1` (centres undefined), the compound was called inactive in assay [13], in assay [5] and in [6]. Besides, the Potency result in [2], in assay [16], in [3], in assay [4], in assay [7] and in [10] was “inactive” in each case. In assay [15], the Potency entry was “inactive”. Besides, the results for the Potency in assay [11], in assay [18] and in assay [12] were 2.37 µM (active), 10 µM (active) and 0.436 µM (active), respectively. Further, in [17], the max activation is 0.646%.
`CC(C)(C)c1cc(CO)cc(C(C)(C)C)c1O`: the result in [13], in assay [5], in assay [6] and in assay [14] was inactive. Besides, the Potency entry in [2], in assay [3], in assay [4], in assay [7], in assay [8] and in assay [10] was “inactive” each time. Besides, in [15], the Potency result is “inactive”. The Potency in [12] was 72.4 µM (active).
In the case of `CNCC[C@@H](Oc1ccccc1C)c1ccccc1`, the result in [13], in [5] and in assay [14] was inactive. The Potency result in assay [3], in assay [4], in assay [9], in [10], in [15] and in assay [11] was “inactive” each time.
Take `Cn1sccc1=O`: the compound was called inactive in [13], in [5], in assay [6] and in assay [14]. Besides, the Potency entry in assay [1], in assay [2], in assay [3], in [7], in assay [8] and in assay [10] was “inactive” throughout. Further, the Potency entry in assay [15] and in assay [12] was “inactive” each time. For the same compound, the Potency was 30.6 µM (active) and 43.3 µM (active) in assay [9]; 30.6 µM (active) and 61.1 µM (active) in assay [11].
On to `CC(C)NCC(O)c1cc(O)cc(O)c1` (centres undefined), for which the compound was classed as inactive in [13], in assay [5] and in [14]. The Potency entry in assay [2], in assay [3], in [4], in assay [8], in [9] and in assay [10] was “inactive” in each case. The Potency entry in assay [15], in [11], in assay [18], in assay [19] and in assay [12] was “inactive” throughout. In addition, the max activation in assay [17] was -6.91%.
In the case of `CC(C(=O)O)c1ccc(-c2ccccc2)c(F)c1` (centres undefined), the Potency entry in assay [3], in [4], in assay [8], in assay [9], in assay [10] and in assay [15] was “inactive” throughout. The Potency result in assay [18] and in assay [19] was “inactive” in each case. Further, in [14], the compound was classed as inactive. Further, the max activation in assay [17] is -4.66%.
Take `O=C=NC1CCC(CC2CCC(N=C=O)CC2)CC1` (centres undefined): the outcome in assay [13], in [5], in assay [6] and in assay [14] was inactive. The Potency result in assay [1], in assay [3], in [4], in [7], in assay [9] and in assay [10] was “inactive” each time. Besides, the Potency entry in [15] was “inactive”. Further, the Potency in [16] is 8.63 µM (active); in [12] it was 35.6 µM (active).
For `CC(C)(C)c1cc(O)c(C(C)(C)C)cc1O`, the outcome in assay [13], in assay [5] and in assay [14] was inactive. Also, the Potency entry in [3], in assay [4], in assay [7] and in assay [10] was “inactive” in each case. Further, the Potency in assay [9] was 61.1 µM (active).
